Common to all, as to test: PBM binding z-score (relative to random genomic background probes); higher = stronger binding; sequences stand for … in GC…GCGATTGACAGCGTAGAATGAAGG
For assay [1], the system named is RARb homodimer (NR concentration 270 nM). Summed up: (§1)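 Custom Agilent 4×180K protein-binding microarrays carried double-stranded probes. Their 34-nt variable regions held direct-repeat seeds, single-nucleotide variants, half-site ablations and random human genomic background sequences. Arrays were incubated 1 h with ligand-free nuclear receptor dimers in PBS pH 7.4, 2% milk, 0.02% Triton X-100, 1 mM DTT, 0.2 mg/mL BSA and 0.4 mg/ml salmon testes DNA. Antibodies against each partner (one per run) detected binding, and scanned fluorescence was regression-normalized. Binding z-scores use random background probes as reference.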

The subject of assay [2] is RARg:RXRa (NR concentration 270 nM, RXRa partner concentration 90 nM). Summed up: as §1
In assay [3] the test system is RARg homodimer (NR concentration 270 nM). Summed up: as §1
Assay [4] has as its system RXRa DBDmut IVT, anti-RXR (DBD mutation: RXRa K156A/R161A, NR concentration 90 nM). The method, boiled down: as §1
The subject of assay [5] is RXRa homodimer (NR concentration 180 nM). Summed up: as §1
Assay [6] has as its system THRa:RXRa (NR concentration 90 nM, RXRa partner concentration 90 nM). The method, boiled down: as §1
The test system of assay [7] is THRa homodimer (NR concentration 90 nM). Summed up:
as §1

For assay [8], the system named is VDR homodimer (NR concentration 270 nM). The method, boiled down:
as §1

In the case of TGAATGTGGTTAAAGATCAGGGAACGTGGCGTCG, the PBM binding z-score was -0.107 in assay [1]; 0.0115 in assay [2]; -0.196 in assay [3]; -0.526 in assay [4]; 0.126 in assay [5]; -0.141 in assay [6]. Further, the results for the PBM binding z-score in assay [7] and in assay [8] were -0.0512 and -0.00679, respectively.

On to CGAACTAGATCATCCAGGACAGTGAATACATTGA, for which the PBM binding z-score in assay [1] was 0.254; in assay [2], 0.0804; in assay [3], 0.347; in assay [4], 0.701; in assay [5], -0.151; in assay [6], 1.13. Further, the PBM binding z-score in assay [7] stood at 1.14; in assay [8] it was 0.494.

For the sequence TAGCCTAGGTCATTCAGGGGCCATTATAGAAAGC, the PBM binding z-score in assay [1] came out at 3.54; in assay [2] it was 6.28; in assay [3], 4.48; in assay [4], 2.04; in assay [5], 3.12; in assay [6] it was 3.69. Besides, the PBM binding z-score in assay [7] was 1.13; in assay [8] it was 1.96.

For the sequence TCTATAAGTTGATTAGGGCAACCGAAACAGCGGA, the PBM binding z-score in assay [1] stood at 0.772; in assay [2], 0.61; in assay [3], 0.741; in assay [4] it was 1.23; in assay [5] it was 0.5; in assay [6] it was 1.11. In addition, the PBM binding z-score in assay [7] came to 0.212; in assay [8] it was 0.543.

ACTTGTTGGTCAGCTGAGGTCACACACAATTCGG: the PBM binding z-score in assay [1] is 4.48; in assay [2], 4.18; in assay [3], 4.01; in assay [4], 1.38; in assay [5] it was 3.99; in assay [6] it was 5.15. The results for the PBM binding z-score in assay [7] and in assay [8] were 5.03 and 3.16, respectively.

CCGAGTAGGTTAGGGGGCATTCAGGCAACGGTGA: the PBM binding z-score in assay [1] is 2.12; in assay [2], 2.21; in assay [3] it was 1.79; in assay [4], 1.54; in assay [5], 2.03; in assay [6], 2.4. The figures for the PBM binding z-score in assay [7] and in assay [8] were 1.37 and 2.8, respectively.

ATCTCTAGGTAAAAGATCAGTGAATCCCGAGGAT: the PBM binding z-score in assay [1] is -0.353; in assay [2] it was 0.381; in assay [3], 0.48; in assay [4], -0.342; in assay [5] it was 0.281; in assay [6] it was 0.298. Further, the PBM binding z-score in assay [7] is 0.125; in assay [8], -0.0729.

These data come from the supplement of paper PMC6555819.
